# Source: PubChem
# NS1 inh: inhibitors of influenza NS1 protein function | Potency, µM (highest dose often 46.1 µM), without a hit: top-dose activity, positive = more growth | 0.4% of 270,000 active | AID 2326; note: potency is the fitted concentration of half-maximal effect; actives are rising curves; nearly all actives have a fitted effect of over 50% in size
#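 Growth recovery, yeast-based: influenza A NS1 expressed in S. cerevisiae causes slow growth, and suppressors are detected by OD600. The parent strain without NS1 is used as positive control.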
# Shiga toxin inh: inhibitors of Shiga toxin in Vero cells. Vero cells, Shiga toxin protein synthesis inhibition reporter. inhibition, % at 38.7 µM. 9.2% of 290,000 active; in the data active = inhibition mostly above about 28%, no sharp cut-off; inactive = mostly below about 43%; note: 0% is about no effect
# SARS PLP yeast: blocks SARS-CoV papain-like protease in a yeast assay | AID 485353 | S. cerevisiae expressing SARS-CoV PLpro, growth rescue | Potency, µM (titrated, usually from 32.9 µM), for inactives: at the top dose activity, positive = growth rescue, actives largely listed as activators | 0.19% of 330,000 active; note: potency is the fitted concentration of half-maximal effect; 0% is about no effect; nearly all actives have a fitted effect of over 55% in size
# Cycloheximide cs: counter-screen hit for Shiga toxin inhibitors, cycloheximide; cell reporter, cycloheximide protein synthesis inhibition counterscreen; 12% of 300,000 active; AID 2314; max response, %; in the data active = max response mostly above about 13%, no sharp cut-off; inactive = mostly below about 14%; note: read at 38.3 µM for the half of the compounds with a filed dose; 0% is about no effect
# * marks the source's active call; other numbers are inactive results; ? = inconclusive; / = not tested or not shown; [ ] = remark or other dose. An excerpt weighted towards active compounds, which were near 12% of everything screened. Unless noted, calls come from the whole dose curve.
SMILES,NS1 inh,Shiga toxin inh,SARS PLP yeast,Cycloheximide cs
Cc1cc(C(=O)O)c(C)n1-c1ccccc1,-8%,-11,0%,-5
O=C(Cc1cc(=O)[nH][nH]1)N/N=C/C(Cl)=C/c1ccccc1,18%,-10,12%,-1
CC1(C)CC(=O)C=C(Nc2ccc3c(c2)OCCO3)C1,15%,50,8%,52*
Cc1ccc(NC(=O)CC(O)(C(F)(F)F)C(F)(F)F)c(Br)c1,-30%,16,-26%,8
COc1ccccc1/C=C1\SC(=S)N(CCC(=O)Nc2cccc(O)c2)C1=O,-2%,27*,-1%,17*
CSc1ccc(-c2nc(CSCC(=O)NC3CC3)c(C)o2)cc1,6%,27*,11%,20*
O=C(CSc1nnc(Cc2ccccc2)n1Cc1ccccc1)NCc1ccco1,6%,23*,-4%,12
c1cncc(-c2nc(NCC3CCCO3)c3ccccc3n2)c1 (configuration not stated),1%,-17,-2%,-5
O=C(NCCc1ccc(Cl)cc1)C1CCN(C(=O)c2ccc(F)cc2)CC1,-10%,-3,-1%,-3
CCOC(=O)c1ccc(NC(=O)c2ccc[n+]([O-])c2)cc1,-3%,-9,-1%,-6
CCN(CC)S(=O)(=O)c1cc(NC(=O)CSc2nccn2C)ccc1C,/,103*,0%,16*
COc1ccc(C(=O)NC(=S)Nc2ccccc2[N+](=O)[O-])cc1OC,3%,5,0%,-1
O=C(Nc1ccc(Cl)cc1)c1cccs1,-135%,82*,/,60*
CCOC(=O)c1c(C)[nH]c(C(=O)N/N=C/c2cc([N+](=O)[O-])ccc2O)c1C,12%,15,-2%,12
COC(=O)c1ccc(C(=O)OC)c(NC(=O)CSCc2ccccc2Br)c1,4%,-11,4%,-3
COc1ccc(CNC(=O)C(C)Cc2ccccc2)cc1O (configuration not stated),-3%,-18,8%,1
COc1ccc(NN=Nc2nc3c([nH]2)c(=O)n(C)c(=O)n3C)cc1,5%,84*,1%,40*
CCCSc1nnc2nc(C)cc(C)n12,-12%,-10,10%,-2
CNC(=O)COc1ccc(Nc2nnc(-c3ccc(C)c(S(N)(=O)=O)c3)c3ccccc23)cc1,-2%,-5,4%,-1
O=C(N/N=C/c1ccc(N2CCOCC2)o1)c1cccc(F)c1,5%,85*,7%,34*
COc1ccc(CC(=O)Nc2ccc(/C(C)=N\NC(=O)c3ccc(Br)o3)cc2)cc1,0%,44*,-7%,42*
Cc1cccc(NC(=O)CN2C(=O)NC3(CCCC3)C2=O)n1,/,/,-1%,/
COC(=O)c1ccsc1NC(=O)CCc1ccccc1,-8%,65*,-10%,48*
N#Cc1cc2c([nH]c1=S)CCCC2,9%,50*,6%,33*
NC(=O)N/N=C/c1ccc(-c2cccc(C(F)(F)F)c2)o1,/,38*,-4%,48
SMILES,NS1 inh,Shiga toxin inh,SARS PLP yeast,Cycloheximide cs
O=C(NC(Cc1ccccc1)C(=O)O)/C(=C/c1ccccc1)NC(=O)c1cccc(Br)c1 (configuration not stated),/,-12,0%,-3
COc1cccc(COc2ccc3c(C)cc(=O)oc3c2)c1,-7%,79*,-2%,31*
CC1(C)[C@@H]2CC[C@@]1(C)C(=O)C2,/,19,/,1
CN(c1ccccc1)c1nc(N)c([N+](=O)[O-])c(N2CCCCC2)n1,-2%,61*,1%,32*
CC(=O)Nc1cccc(NC(=O)COc2ccccc2C)c1,-4%,33*,0%,20*
CSCCCN1CCCC(CO)(Cc2ccccc2F)C1 (configuration not stated),-16%,/,2%,-1
O=C(NCC1CCCO1)c1ccc(C(=O)NCC2CCCO2)cc1 (configuration not stated),0%,-1,0%,-2
Nc1nonc1-n1nnc(C(=O)N/N=C/c2ccccc2F)c1-c1cccs1,6%,2,10%,-7
CC(C)(C)c1ccc(C(=O)Nc2sc3c(c2C(=O)O)CCC3)cc1,0%,20,-2%,8
CCc1ccc(N/C(SCc2ccccc2C)=C(/C#N)C(=O)NCc2ccco2)cc1,9%,24,-4%,15*
Cc1ccc(N(C(C)C(=O)NCc2ccncc2)S(C)(=O)=O)cc1C (configuration not stated),/,-15,1%,1
Fc1ccc(CSc2nc3ccccc3[nH]2)cc1,-62%,132*,-18%,49*
O=C(O)CC1=C(Nc2ccccc2)C(=O)N(c2ccccc2)C1c1ccc(Br)cc1 (configuration not stated),16%,79*,0%,25*
CCN(C[C@H]1N[C@@](CC)(C(=O)OC)[C@H]2C(=O)N(Cc3ccccc3)C(=O)[C@@H]12)C(=O)Nc1ccc(Cl)cc1,/,/,2%,/
COc1ccc(-c2[nH]c3ccccc3c2SCCN)cc1,-4%,18,-1%,5
CCCc1nc2cc(CC(=O)OC)ccc2o1,-16%,17,-7%,22*
CC(=O)c1ccc(C(=O)N2CCCC(CNC(=O)c3ccccc3Cl)C2)cc1 (configuration not stated),0%,19,0%,15*
CCOc1ccc(-c2cn3ccccc3n2)cc1,-7%,37,-3%,6
C=CC[C@@H](CC(=O)N[C@H](CO)Cc1ccccc1)C(=O)N[C@@H](COC(=O)[C@@H](CC=C)CC(=O)OC(C)(C)C)Cc1ccccc1,/,/,-3%,/
Cc1nc(CNC(=O)CC2C(=O)NCCN2Cc2cccc(Oc3ccccc3)c2)cs1 (configuration not stated),2%,2,2%,-3
COC(=O)c1ccccc1NC(=O)c1ccc2c(c1)OCCCO2,-41%,30,5%,22*
COc1cccc2sc3cc(C#CC4(O)CCCCC4)ccc3c(=O)c12,/,/,-39%,/
Cc1cc(C)c2[nH]c(C(=O)Nc3ccc(F)cc3Br)cc2c1,9%,67*,6%,34*
Cc1cc(C)c(C)c(N=Nc2nc3ccccc3n2C)c1C,-22%,92*,-51%,63*
CC(C)(C)c1ccc(C(=O)N2CCC(C(=O)NCC3CCCO3)CC2)cc1 (configuration not stated),1%,35,6%,20*
SMILES,NS1 inh,Shiga toxin inh,SARS PLP yeast,Cycloheximide cs
CCC(=O)NC(=S)Nc1ccc(S(=O)(=O)NC2CCCCC2)cc1,-14%,-8,7%,8
O=C(N/N=C/C(Br)=C/c1ccccc1)c1cc(-c2ccco2)[nH]n1,0%,39*,-3%,8
CC1CCCCC12NC(=O)N(CC(=O)NNC(=O)c1ccc(Br)cc1)C2=O (configuration not stated),/,/,15%,/
CC(=O)Nc1ccc2nc(NC(=O)COc3ccccc3Cl)sc2c1,/,43*,2%,26*
COC(=O)c1sc2nc(SCC(=O)N(C)c3ccccc3)n(N)c(=O)c2c1C,/,-16,2%,-10
COc1cc(C(=O)NCC(=O)Nc2c(C)cccc2C)ccc1OCC(=O)N1CCOCC1,/,/,1%,/
O=C(Cc1ccccc1[N+](=O)[O-])OCC(=O)c1c[nH]c2ccccc12,/,/,-5%,/
Cc1cccc(NC(=O)CNC(=O)CN2C(=O)NC3(CCc4ccccc43)C2=O)c1C (configuration not stated),/,/,4%,/
CN(C)CCCN(C(=O)c1ccc2c(c1)OCCO2)c1nc2ccc(Cl)cc2s1,-7%,36,-1%,15*
O=C(Nc1ccccc1F)c1ccc(-c2cccc([N+](=O)[O-])c2)o1,-7%,63*,-6%,22*
CC(C)CN1CCN(Cc2ccc(CN3CCCCC3)s2)CC1CCO (configuration not stated),-5%,7,0%,-1
Cc1ccc(CN2CC(C(=O)Nc3ncc(C)s3)CC2=O)cc1 (configuration not stated),/,/,-5%,/
O=C(Nc1ccc(Cl)c(Cl)c1)c1ccncc1,-85%,101*,-19%,31*
Cc1[nH]c2ccccc2c1/C=N/NC(=O)CNC(=O)c1ccc2c(c1)OCCO2,-2%,-1,-1%,-3
